Screen size: about 53,000 sequences; about 3,700 (7%) were called active. Shown is part of a subset that was picked to be rich in actives. Unmarked numbers belong to inactive results.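 How the source made its calls: active means gene knockdowns whose robust z-score for IL-1 alpha signal is at least 2 or at most -2, so actives lie on both sides; inactive means the rest.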

The experiment in a line: Components of the Cytosolic LPS Sensing Pathway: Gene Identification via Genome-wide siRNA Screen.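 Further: robust z of the log signal after scaling to non-targeting control siRNA wells of the plate.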 The following applies: RAW264.7 macrophages, IL-1a HTRF, actives lie on both sides, screened at 100 nM (by protocol), cells primed 5 h with Pam3CSK4 first. In short, it runs like this:
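IL-1a HTRF of supernatants after 24 hour LipidA transfection of Pam3CSK4-primed (5 hours) RAW264.7 cells, 48h post-siRNA transfection (100 nM). Scores: percent of plate negative-control median, then log-based robust z-score.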
In general terms: Time-resolved FRET reads energy transfer from a long-lived donor to a nearby acceptor.
Take GCAUAACCAAGUGUGAUGCTT against Actrt2: the z-score was -0.439.
Then GGUUGGUAGGAUGGACAAGTT against Rab11b, with 2.45 (active); and CGGUGAUCAAAGAUAAGAATT against Zkscan5, with -0.936; and GGUCUACUUCUUUUUUACGTT against Sema4d, with 0.467.
As for GGGCCAGACUCCAUACUAUTT against Arid1a, the z-score is 3.71 (active).
In the case of CCGAUUGAAAUAUGAAUCCTT against Cuedc1 it was 1.22; in that of GCCUAUCCGACAACUUAGUTT against Slc25a17, 0.136.
Regarding GCCCAUAAACUGAUGGUGGTT against Tbc1d24, the z-score was -0.45.
In the case of GGAGGAUGACAAAAUCUAUTT against Rnf113a2 it was 1.25; in that of GGGAAAUGGAAAGCAUUCUTT against Olfr374, 1.41; in that of GGUGGUUUGUGAUGAAAAUTT against Pabpc1, 2.11 (active).
Then GGAUCAUUCGGACAAAAGUTT against Pax5, with -1.31; and CCGCACAUGCUCUCAAAUATT against Polr3d, with -1.25; and GCAGUUGCGUUCUAUUGAATT against Ccdc86, with 0.179.
Then GGGUAAUUAUUGUUUUCUGTT against Eif4e3, with 2.19 (active); and CCAUUUUAACCAAUGGUGUTT against Olfr572, with -1.06.
Turning to CGUACUAUAGUAAAUCCAGTT against Clk1, the z-score was 2.4 (active).
Take GGAGGUUUUCCGAAGUAUUTT against Pnpt1: the z-score is 1.2.
For CCAAGUCGGACUUACGGUUTT against Cnpy3, the z-score is -1.65.
Then GGUUGUACCUACAACAGAUTT against Tiprl, with -0.773; and GCCACUCAGAGUGUGGAGUTT against Ddx20, with -0.95; and GGUGUGUAAUGUGCGUGAGTT against Ephb3, with 1.11.
In the case of UCUUUGUGAUUUCGAAGCCTT against Slc17a9 it was 2.31 (active); in that of GGUUCACAUGUACAUUAAATT against Cracd, -0.156; in that of GGAAGAGCUGGACUUCUUCTT against Hoxb2, 1.71.
Then “CGAGCUAUACGGAAAAAAATT against Efcab12”, with -1.03; and GCAAUGAGGAGUAUAUGUATT against Rfx5, with 2.89 (active).
As to CGCCUACAGCUCUAUCUUATT against 2700062C07Rik, the z-score is 1.05.
Then GGCUCUGGGUGGUAUUCAUTT against Slc5a2, with -0.637.
In the case of GGGAUAUCCUACCAGGUCATT against Ppard it was -1.24; in that of GGAGAAAUUGCCUUUGAUCTT against Pdik1l, 0.416.
Then CGCAAACAAACCUUAACAGTT against Maneal, with 2.21 (active).
As to GGAACUUUCCUUUUUUGUCTT against Serpinb5, the z-score is 0.889.
Then CGACGUAUCCGUUCUAUAATT against Eif2s1, with -1.05; and GCCUCAGUUUGAAAUUGUUTT against Tbrg1, with -0.695; and GGAAAACCAGCUAAUUAUCTT against Ptger3, with -0.23.
Then GCUUAUAAGAGUCUAUCUUTT against Stam, with -0.217; and CCGUGACAGUCAUGUUGAUTT against Amt, with 0.235; and CGAAUUCAUACCAAGAAAGTT against Myo3a, with 0.477.
In the case of GGAGAAAACUUAGAUUACCTT against Ppil4 it was 2.15 (active).
Turning to GGCAUGACUGGACUGAAAATT against Ythdf3, the z-score was -0.976.
Then GGACUAUGAGCAGAUGAAGTT against Calcb, with -0.217; and GGUUACGAAGAUUAAUGUGTT against Crk, with 1.27.
In the case of GCCUGAAUAUUGCUAUCACTT against Gpr107 it was 2.35 (active).
In the case of GGGCAAACUCUAUAAUCAGTT against BC023105 it was 0.337; in that of GGGAUUGAGAUCCUCAUACTT against Olfr1179, 0.125.
In the case of GGAGCUGACAGAGAGAUUCTT against Ankrd40, the z-score was -2.77 (active).
Then GGACUUGUGAUUCAAGCAUTT against Rad23b, with 0.525.
Turning to GCCUCUCAUUAGCAGUCAATT against Fbxl15, the z-score is -1.92.
Consider GGGAUUUUGUGAUGUCCGCTT against Mmp23, for which the z-score was 0.422.
In the case of GGGAAAGUUAAUAUCAAGATT against Ephb4 it was 0.185; in that of GGACAAAAUCACCUCACUUTT against Olfr1135, -3.29 (active).
With GCCACGAACAUGAUGUACATT against Slco3a1, the z-score is 0.229.
In the case of GGAGUGAAGAUCUGAUUGCTT against Aaas it was -1.63; in that of GUACUUGAAACGAACUGGATT against B4galnt4, -1.68; in that of “ACUAUGGUUGGUUCAAACGTT against Acat2”, -1.23.
In the case of GCCUCAUCGUUGCUGACUATT against Pde3b it was -2.04 (active); in that of GGAUCACUUUGACCACAACTT against Rab31, 1.43; in that of GCUCACAUGUUUUAGGUGATT against Poc5, 0.756.
For the sequence GCAAAUUCUCGGUGUCAAATT against Ezh2, the z-score is -1.04.
Regarding GGAACAGUUCAAGUGAAGCTT against Sertad2, the z-score is -0.0174.
As for GGACCCAAAUCUUUUUAGATT against Wac, the z-score is -1.03.
For the sequence GCAAUACUAUUCAGUCCAUTT against Gnai3, the z-score is -2.45 (active).
Take CCCAGAAUUGAACUAAAAATT against Mrpl32: the z-score is -0.488.
Then GCAGGAAUGCGGUAUAAACTT against Inpp5f, with 0.707; and “GAAAAAAUCUAUCUACCCUTT against Hoxb4”, with -0.219; and CCUCUGCUACUCUUAUUGUTT against Ttn, with -0.523.
In the case of GGUACCUCUACACAGAUGATT against Fgf21 it was 0.0136; in that of GGGUUACUUUAGCUAUUUCTT against Rbm14, -1.11.
Turning to GGUUGUGAAACGAUGCCCUTT against Trp63, the z-score was -0.512.
In the case of GCCAGCAACCCUCUUCGUUTT against Foxo6 it was 0.142; in that of UACUAGCAGAUUAACCACCTT against H2bc4, -0.192.
Then CCCUAAGAGUCACCAAAAUTT against Nos2, with -2.19 (active).
In the case of CGAAAUUUAACUUGAACAGTT against Toporsl it was 0.659.
For the sequence GGAGAAGUCAUUGUUUUUGTT against Klhdc2, the z-score is -0.493.
Then GGUAUUAGAAAUCCUGAUCTT against Pias2, with -0.716; and GGCAUUUCAUGUAGCUAAATT against Spata18, with 2.04 (active); and GGAGAAGCAAACUGCACCUTT against Cacng6, with 1.08.
GGAAAAAUGGAAACCUAAGTT against Nipal3: the z-score was 1.16.
As for GGCCUAUUUGUUUUUGAAATT against Mthfd2, the z-score is 1.45.
Then “GUCAAAGCACCAUUUGAGUTT against Vmn1r8”, with -0.842; and GGAGAGCUGGAACAAUAGCTT against Bcl2l2, with 2.26 (active).
Then GGACGAACUCAUCAACAGUTT against Gtf2ird1, with -0.00436.
In the case of GGGAUGUUUUGUUUUUAACTT against Mlc1 it was 0.384; in that of GGUAAAACCCAAUAGUAACTT against Gclm, 0.45; in that of GCAUCAUAAUGGGAUGCUGTT against Qrfp, -0.313.
As for GGAAGUCCAACUUCUUCCATT against Ebf4, the z-score is -0.153.
In the case of CCAAGUGCUAAACAAGACATT against Spata31 it was 1.06; in that of GGCCAAAGUGGUGUGUUUCTT against Mta1, 2.46 (active); in that of GGGUGUUGAAAGACUUUUATT against Tnks, -0.122.
Then GGUGAAGAUAGUAAUACGGTT against Apol7a, with -1.02; and GCAGUUACUUAUCAUCUGGTT against Inca1, with 0.00859; and GGGCAACUAUUGAUGAGGUTT against Acap3, with -0.138.
Then GGACAGGAUGAGUUUGACATT against Rhou, with -1.52; and GACCUUCCAGGUCAAGUUGTT against Plcg1, with 2.56 (active); and GGACUUUCUUAACUACACUTT against Slc2a3, with 0.865.
Consider UCCGUUGGAGUAUCGAUGUTT against Trp53rka, for which the z-score is -1.25.
In the case of GGGUAUGGCAUAAAUGUCCTT against Zpbp, the z-score is -2.75 (active).
Then GCCGAUUCUCAUAUUUGACTT against Exo1, with -0.742.
In the case of GGCGAUAAGGAACAGAAGUTT against Ppp3r1 it was -0.199; in that of CGGGAUCUUAGAAGAGCAATT against Ptpre, 2.6 (active); in that of GGAAAAUGAAGGUUCAGAATT against Pkib, -0.185.
As to GGAGAAAUUCAAACAAGUATT against 4930503B20Rik, the z-score is 0.275.
In the case of GGAAUCGGUGGCCAUCAAUTT against Olfr771 it was 0.458; in that of GGAAAGCAUGAGUUAAUAATT against Slain2, 1.38.
CCUACCGUUACCUAAGUGATT against Kcnj5: the z-score is -1.15.
Then GGAAUUUGAAGCUGUCACUTT against Spata2, with -0.433; and GGUAGAACAACAGAACAAUTT against Myo5b, with 2.9 (active).
